“And” between values parts separate entries of the source, which are not always exact repeats. Identical values can stand only once. The source holds several records for some structures; these can differ, active in one and inactive in another. The source made the active and inactive calls.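 How the source made its calls, unless noted: active means thallium flux through the channel raised or lowered by more than 3 SD from vehicle-only wells, actives on both sides; inactive means the rest.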
Assays:
[1] = stimulators of nuclear beta-catenin in C2C12, primary screen, imaging, WNT3A-conditioned medium, mouse C2C12, NPC library (AID 1117326; in the data active means nuclear beta-catenin stimulation mostly above about 4.2%, no sharp cut-off; inactive means mostly below about 10%); conditions: stronger effect = higher value
[2] = stimulators of insulin release from INS-1E, primary screen, cell-based, 5 mM glucose, NPC library (AID 1117329;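 active means compound raises insulin release from rat beta cells at 5 mM glucose, no numeric limit stated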); conditions: rat INS-1E insulin secretion, at 10 µM, stronger effect = higher value
[3] = growth inhibition of GSK3B-pretreated HCT116 cells – cell-based, CellTiter-Glo, 0.2 to 20 µM (AID 1117336;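 active means compounds lowering colon cancer cell viability after pretreatment blocking the GSK3B kinase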); conditions: HCT116 viability after GSK3B inhibitor, at 20 µM, stronger effect = higher value
[4] = inhibition of endothelial tube formation, primary screen, imaging, VEGF stimulated, CD31 staining, tube area, NPC library (AID 1117340;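 active means compound that reduces growth-factor-driven endothelial tube area in a mixed cell culture, no cutoff stated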); conditions: VEGF-stimulated ADSC/ECFC co-culture, at 10 µM, stronger effect = higher value
[5] = glucagon-like peptide 1 release enhancers, primary assay, NCI-H716 cell line, NPC library (AID 1117341;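 active means compound raises GLP1 secretion from the human gut endocrine cells, with no numeric limit stated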); conditions: NCI-H716 cells, at 10 µM, stronger effect = higher value
[6] = HCT116 colon cancer cell growth inhibition, primary screen, CellTiter-Glo luminescence, NPC library (AID 1117342;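 active means compounds that lower survival of HCT116 colon cancer cells in the luminescence readout, no numeric limit stated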); conditions: at 20 µM (top of the series)
[7] = CellTiter-Glo luminescent readout of SW480 viability loss, NPC library primary (AID 1117343;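 active means compounds that lower viability of the colon cancer cells in the luminescence readout, with no numeric limit stated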); conditions: CellTiter-Glo luminescence; at 20 µM (top of the series)
[8] = decreased DLD-1 cellular survival, CellTiter-Glo luminescent readout, NPC compound collection, primary HTS (AID 1117346;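 active means compounds that lower survival of DLD-1 colon cancer cells in the luminescence readout, no cutoff given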); conditions: DLD-1 viability, CellTiter-Glo luminescence; at 20 µM (top of the series)
[9] = biological target: 6-phosphogluconate dehydrogenase, decarboxylating (Homo sapiens) (UniProt P52209); assay: 6PGD enzyme inhibitors, primary screen, biochemical, human, recombinant enzyme, NADPH absorbance (AID 1159550;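 active means at least 20% inhibition of 6-phosphogluconate dehydrogenase activity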); conditions: recombinant 6PGD, NADPH absorbance 341 nm; at 10 µM; stronger effect = higher value
6-phosphogluconate dehydrogenase, decarboxylating (Homo sapiens), sequence (P52209 whole entry, looked up): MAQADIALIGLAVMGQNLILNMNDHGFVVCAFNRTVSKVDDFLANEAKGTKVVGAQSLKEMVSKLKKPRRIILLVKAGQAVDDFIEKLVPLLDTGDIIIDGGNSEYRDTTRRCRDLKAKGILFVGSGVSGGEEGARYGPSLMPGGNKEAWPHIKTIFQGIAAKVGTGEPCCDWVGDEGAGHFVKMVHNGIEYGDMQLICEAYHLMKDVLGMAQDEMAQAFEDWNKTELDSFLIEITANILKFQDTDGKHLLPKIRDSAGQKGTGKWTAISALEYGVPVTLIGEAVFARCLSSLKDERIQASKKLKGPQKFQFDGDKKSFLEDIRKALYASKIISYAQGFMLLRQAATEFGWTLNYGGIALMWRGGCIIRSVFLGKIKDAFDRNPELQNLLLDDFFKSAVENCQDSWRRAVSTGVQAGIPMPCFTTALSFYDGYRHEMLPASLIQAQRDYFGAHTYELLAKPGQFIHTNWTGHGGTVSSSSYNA

[10] = differential killing of epithelial or mesenchymal cells, primary screen, imaging, PC-3E GFP, TEM4-18 mCherry, co-culture (AID 1345086;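 active means compounds killing one labelled cell type while sparing the other, by normalised counts and ratio limits, not self-fluorescent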;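 on all read-outs here: cells exposed to compound for 72 h before imaging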;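 on red/green cell ratio (normalised): normalised mesenchymal count divided by normalised epithelial count so high means epithelial killing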); conditions: imaging cell counts, at 1 µM; for red/green cell ratio (normalised): actives lie on both sides, counts scaled to control wells, 1 = unselective
[11] = sensitizers of A549 cells to miR-34 induction, primary screen, imaging, A549 dox-inducible miR-34, nuclei and caspase counts (AID 1347080;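 active means compounds whose cell count with miR-34 switched on is under 0.7 times the count with it off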); conditions: A549 miR-34 inducible, Hoechst nuclei count, 48 h
[12] = survival rescue of mitochondrial mutant cells in low glucose, primary screen, MELAS cybrids, Rieske KO mouse fibroblasts, CellTiter-Glo (AID 1508586;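 active means mean z-score across replicates of 1.96 or higher in either the MELAS or the Rieske mutant cell line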;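 further: z relative to plate mean and SD of compound and empty wells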)
[13] = biological target: NAD(+) hydrolase SARM1 (Homo sapiens) (UniProt Q6SZW1); assay: SARM1 TIR NADase inhibitors, cell lysate, NAD-Glo luminescence (AID 1508614;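 active means compound whose remaining NAD level is above about 45 nM, limit read from the data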); conditions: SAM-TIR HEK293T lysate NADase, at 1 µM, stronger effect = higher value
NAD(+) hydrolase SARM1 (Homo sapiens), sequence (Q6SZW1 whole entry, looked up, the tested form may be a part): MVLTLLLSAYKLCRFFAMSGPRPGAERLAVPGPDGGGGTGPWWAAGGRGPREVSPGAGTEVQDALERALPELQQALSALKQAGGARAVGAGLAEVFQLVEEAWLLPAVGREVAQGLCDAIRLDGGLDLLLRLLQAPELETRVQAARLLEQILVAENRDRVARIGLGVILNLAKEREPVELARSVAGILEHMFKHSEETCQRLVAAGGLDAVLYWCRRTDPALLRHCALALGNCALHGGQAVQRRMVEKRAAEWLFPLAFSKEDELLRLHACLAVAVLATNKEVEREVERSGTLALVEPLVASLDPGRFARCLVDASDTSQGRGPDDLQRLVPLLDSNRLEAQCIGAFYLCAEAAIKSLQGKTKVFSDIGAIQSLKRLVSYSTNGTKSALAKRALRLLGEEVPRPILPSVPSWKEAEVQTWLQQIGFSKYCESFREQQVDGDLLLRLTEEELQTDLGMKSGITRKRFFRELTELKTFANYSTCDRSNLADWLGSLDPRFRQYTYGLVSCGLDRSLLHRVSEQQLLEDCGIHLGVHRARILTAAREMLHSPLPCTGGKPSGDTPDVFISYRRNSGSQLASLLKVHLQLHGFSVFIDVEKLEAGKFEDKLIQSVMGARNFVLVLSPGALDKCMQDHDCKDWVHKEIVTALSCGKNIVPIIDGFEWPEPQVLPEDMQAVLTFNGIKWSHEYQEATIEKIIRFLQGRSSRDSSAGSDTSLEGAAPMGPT

[14] = biological target: Mitogen-activated protein kinase 7 (Homo sapiens) (UniProt Q13164); assay: ERK5 transactivation activators in reporter cells, primary screen, cell-based, HTS (AID 1508626;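 active means luciferase signal above three times the same-plate solvent-only control wells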;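 further: luciferase driven by Gal4-ERK5 fusion binding five Gal4 sites before minimal TATA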); conditions: HeLa Gal4-ERK5 transactivation, 18 h, at 5 µM, stronger effect = higher value
Mitogen-activated protein kinase 7 (Homo sapiens), sequence (Q13164 whole entry, looked up, the tested form may be a part): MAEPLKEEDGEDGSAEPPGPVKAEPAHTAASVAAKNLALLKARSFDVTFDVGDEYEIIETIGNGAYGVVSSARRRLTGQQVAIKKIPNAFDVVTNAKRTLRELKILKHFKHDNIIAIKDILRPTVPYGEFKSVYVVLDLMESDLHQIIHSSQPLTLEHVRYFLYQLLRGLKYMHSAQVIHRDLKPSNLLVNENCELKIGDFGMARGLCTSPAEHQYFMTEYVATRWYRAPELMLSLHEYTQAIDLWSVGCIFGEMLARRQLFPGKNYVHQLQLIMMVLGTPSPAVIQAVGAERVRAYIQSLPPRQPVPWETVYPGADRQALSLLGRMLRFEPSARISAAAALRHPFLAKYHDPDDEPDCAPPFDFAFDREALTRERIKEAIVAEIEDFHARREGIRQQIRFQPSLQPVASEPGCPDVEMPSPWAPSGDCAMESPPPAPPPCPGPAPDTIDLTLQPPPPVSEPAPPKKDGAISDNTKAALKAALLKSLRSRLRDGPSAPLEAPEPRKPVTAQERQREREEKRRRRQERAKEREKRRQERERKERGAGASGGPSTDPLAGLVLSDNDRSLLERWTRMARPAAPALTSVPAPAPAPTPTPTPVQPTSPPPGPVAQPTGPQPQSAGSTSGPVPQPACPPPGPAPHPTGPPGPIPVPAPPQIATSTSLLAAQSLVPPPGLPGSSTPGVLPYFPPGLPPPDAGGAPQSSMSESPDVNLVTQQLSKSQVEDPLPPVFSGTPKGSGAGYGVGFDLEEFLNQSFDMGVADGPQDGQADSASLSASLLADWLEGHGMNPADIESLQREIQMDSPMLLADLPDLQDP

[15] = system: Hepatitis C virus NS3 helicase; assay: HCV NS3 helicase inhibitors, primary screen, biochemical, fluorescence polarization, NIH Clinical Collection (AID 743270; call rule not given here); conditions: NS3 helicase binding to Cy5-dT15 DNA, stronger effect = higher value, concentration not given here
[16] = biological target: Single-stranded DNA-binding protein (Escherichia coli (strain K12)) (UniProt P0AGE0); assay: E. coli SSB displacement from DNA, counter-screen for HCV NS3 helicase inhibitor project, biochemical, fluorescence polarization, NIH Clinical Collection (AID 743271; in the data active means inhibition above about 28%); conditions: stronger effect = higher value, concentration not given here
[17] = fluorescence interference in NS3h assay format, artefact control for HCV NS3 helicase inhibitor project, biochemical, NIH Clinical Collection (AID 743272; call rule not given here;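 further: HCV NS3 helicase with a Cy5 labelled single stranded DNA probe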); conditions: fluorescence interference counterscreen, stronger effect = lower value
F380Y = assay: modulators of BK channel variants, profiling panel, selectivity assay, cell-based, U2OS BacMam, thallium flux, beta subunits (AID 1259406); conditions: at 30 µM;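 further: initial slope of Thallos dye fluorescence rise after thallium is added; log ratio against the mean of 0.3% DMSO vehicle wells on the same plate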
F380Y/beta2Delta = assay: as above; conditions: at 30 µM
[18] = biological target: Calcium-activated potassium channel subunit alpha-1 (Homo sapiens) + Leucine-rich repeat-containing protein 26 (Homo sapiens) (UniProt Q12791+Q2I0M4); assay: as above; conditions: F380Y/Slo1WT/gamma1, at 30 µM
Calcium-activated potassium channel subunit alpha-1 (Homo sapiens) + Leucine-rich repeat-containing protein 26 (Homo sapiens), sequence (Q2I0M4 whole entry, looked up, one chain of several): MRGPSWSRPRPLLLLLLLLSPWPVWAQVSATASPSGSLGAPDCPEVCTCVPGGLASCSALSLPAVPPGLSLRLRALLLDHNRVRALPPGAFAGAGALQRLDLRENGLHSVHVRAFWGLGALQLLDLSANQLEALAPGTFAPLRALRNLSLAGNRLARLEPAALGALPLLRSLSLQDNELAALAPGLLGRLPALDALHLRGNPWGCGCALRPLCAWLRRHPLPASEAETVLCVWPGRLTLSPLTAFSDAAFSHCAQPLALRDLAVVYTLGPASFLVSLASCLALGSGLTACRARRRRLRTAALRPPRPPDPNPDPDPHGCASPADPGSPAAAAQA

[19] = measured here: epithelial PC-3E GFP cell survival
[20] = measured here: mesenchymal TEM4-18 mCherry cell survival
[21] = stronger effect = lower value, cell number ratio, induced over uninduced
[22] = measured here: relative caspase fold change +Dox/-Dox
[23] = measured here: total cells with miR-34 induction, stronger effect = lower value
[24] = measured here: total cells without miR-34 induction
[25] = MELAS cybrid survival, CellTiter-Glo 48 h, stronger effect = higher value
[26] = Rieske KO mouse fibroblast survival, CellTiter-Glo 72 h

In the case of `CCn1cc(C(=O)O)c(=O)c2cc(F)c(N3CCNCC3)cc21`, the nuclear beta-catenin stimulation ([1]; at 10 µM) is reported as 0.1% (inactive), the nuclear beta-catenin stimulation ([1]; stimulation, at 2 µM) is reported as -1.2% and the insulin secretion stimulation [2] is reported as 1.1% (inactive). For the same molecule, the viability decrease [3] was 13.9% (inactive), the tube area decrease [4] was -4.6% (inactive) and the GLP1 secretion stimulation [5] was 4.3% (inactive). The inhibition of viability [6] was 4.5% (inactive), the viability decrease (inhibition) [7] was -12% (inactive) and the viability decrease (inhibition) [8] was -0.1% (inactive). For the same molecule, the inhibition [9] was -0.111% (inactive), the red/green cell ratio (normalised) [10] was 1.22 (inactive) and 1.14 (inactive) and the normalised cell number [10, 19] was 0.92 and 1.12. The normalised cell number [10, 20] was 1.13 and 1.28, the fold change [11, 21] was 0.843 (inactive) and 0.881 (inactive) and 0.867 (inactive) and the fold change [11, 22] was 1.43 and 1.17. For the same molecule, the cell count [11, 23] was 7840 and 11600 and 9850, the cell count [11, 24] was 9310 and 13200 and 11400 and the z-score [12, 25] was 1.33 (inactive) and -0.232 (inactive). For the same molecule, the z-score [12, 26] was -0.144 and -0.221, the remaining NAD [13] was 10 nM (inactive) and the luciferase signal [14] was 56 AU (inactive).

For `Nc1c2c(nc3ccccc13)CCCC2`, the inhibition [15] was -4.36% (inactive), the inhibition [16] was -0.1% (inactive) and the fluorescence ratio [17] was 0.85 (inactive). The nuclear beta-catenin stimulation ([1]; at 10 µM) was 1.3% (inactive), the nuclear beta-catenin stimulation ([1]; stimulation, at 2 µM) was 2.2% and the insulin secretion stimulation [2] was 32.7% (active). For the same molecule, the viability decrease [3] was 2.75% (inactive), the tube area decrease [4] was 19% (inactive) and the GLP1 secretion stimulation [5] was 13% (inactive). For the same molecule, the inhibition of viability [6] was 4.9% (inactive), the viability decrease (inhibition) [7] was 22.5% (inactive) and the viability decrease (inhibition) [8] was 3.1% (inactive). The inhibition [9] was -0.369% (inactive), the red/green cell ratio (normalised) [10] was 1.47 (inactive) and the normalised cell number [10, 19] was 0.89. The normalised cell number [10, 20] was 1.3, the z-score [12, 25] was 0.221 (inactive) and 0.852 (inactive) and the z-score [12, 26] was 0.161 and -0.102. For the same molecule, the remaining NAD [13] was 10 nM (inactive), the luciferase signal [14] was 164 AU (inactive) and the log fold change Tl+ flux (F380Y) was 0.0646 (inactive). For the same molecule, the log fold change Tl+ flux (F380Y/beta2Delta) was -0.00945 (inactive) and the log fold change Tl+ flux [18] was 0.00974 (inactive).

In the case of `CN(C)CCN(Cc1ccccc1)c1ccccn1`, the inhibition [15] is reported as 0.4% (inactive), the inhibition [16] is reported as -0.87% (inactive) and the fluorescence ratio [17] is reported as 0.93 (inactive). For the same molecule, the nuclear beta-catenin stimulation ([1]; at 10 µM) was 1.1% (inactive), the nuclear beta-catenin stimulation ([1]; stimulation, at 2 µM) was 0.8% and the insulin secretion stimulation [2] was 13% (inactive). For the same molecule, the viability decrease [3] was -23.2% (inactive), the tube area decrease [4] was 5.3% (inactive) and the GLP1 secretion stimulation [5] was 4.8% (inactive). The inhibition of viability [6] was 13.3% (inactive), the viability decrease (inhibition) [7] was -2.1% (inactive) and the viability decrease (inhibition) [8] was -41.1% (inactive). For the same molecule, the inhibition [9] was 4.76% (inactive), the red/green cell ratio (normalised) [10] was 0.96 (inactive) and the normalised cell number [10, 19] was 1.02. The normalised cell number [10, 20] was 0.99, the fold change [11, 21] was 1.02 (inactive) and 1.23 (inactive) and 0.865 (inactive) and the fold change [11, 22] was 1.94 and 0.367 and 2.89. The cell count [11, 23] was 10300 and 8350 and 10800, the cell count [11, 24] was 10100 and 6800 and 12500 and the z-score [12, 25] was -0.152 (inactive) and -0.218 (inactive). For the same molecule, the z-score [12, 26] was -0.132 and 0.37, the remaining NAD [13] was 10 nM (inactive) and the luciferase signal [14] was 32 AU (inactive). The log fold change Tl+ flux (F380Y) was -0.114 (active), the log fold change Tl+ flux (F380Y/beta2Delta) was -0.027 (inactive) and the log fold change Tl+ flux [18] was 0.0226 (inactive).

For `CCC(=O)O[C@]1(C(=O)CCl)[C@@H](C)C[C@H]2[C@@H]3CCC4=CC(=O)C=C[C@]4(C)[C@@]3(F)[C@@H](O)C[C@@]21C`, the inhibition [15] was 4.09% (inactive), the inhibition [16] was 2.57% (inactive) and the fluorescence ratio [17] was 0.96 (inactive). The nuclear beta-catenin stimulation ([1]; at 10 µM) was 4.4% (inactive), the nuclear beta-catenin stimulation ([1]; stimulation, at 2 µM) was 3.8% and the insulin secretion stimulation [2] was 8.3% (inactive). The viability decrease [3] was -89.8% (inactive), the tube area decrease [4] was 9.1% (inactive) and the GLP1 secretion stimulation [5] was 2.1% (inactive). The inhibition of viability [6] was 2.9% (inactive), the viability decrease (inhibition) [7] was 41% (inactive) and the viability decrease (inhibition) [8] was 15.6% (inactive). The inhibition [9] was 3.17% (inactive), the fold change [11, 21] was 1.05 (inactive) and 0.839 (inactive) and the fold change [11, 22] was 2.64 and 1.67. The cell count [11, 23] was 6300 and 6140, the cell count [11, 24] was 6030 and 7320 and the z-score [12, 25] was 0.507 (inactive) and -0.252 (inactive). The z-score [12, 26] was 1.67 and 0.844, the remaining NAD [13] was 10 nM (inactive) and the luciferase signal [14] was 84 AU (inactive). For the same molecule, the log fold change Tl+ flux (F380Y) was 0.112 (active), the log fold change Tl+ flux (F380Y/beta2Delta) was 0.293 (active) and the log fold change Tl+ flux [18] was 0.157 (active).

For `C[C@@H]1CC(=O)NN=C1c1ccc(NN=C(C#N)C#N)cc1`, the nuclear beta-catenin stimulation ([1]; at 10 µM) was 7.5% (inactive) and 2.8% (inactive), the nuclear beta-catenin stimulation ([1]; stimulation, at 2 µM) was 0% and -0.4% and the insulin secretion stimulation [2] was -2.9% (inactive) and -1.5% (inactive). The viability decrease [3] was -8.85% (inactive) and 2.3% (inactive), the tube area decrease [4] was 41.6% (active) and 22.4% (inactive) and the GLP1 secretion stimulation [5] was 1.1% (inactive) and -7% (inactive). For the same molecule, the inhibition of viability [6] was -20.6% (inactive) and 6.9% (inactive), the viability decrease (inhibition) [7] was 30.7% (inactive) and -5.7% (inactive) and the viability decrease (inhibition) [8] was 12.6% (inactive) and 21.9% (inactive). The red/green cell ratio (normalised) [10] was 1.17 (inactive), the normalised cell number [10, 19] was 1.03 and the normalised cell number [10, 20] was 1.21. The fold change [11, 21] was 0.967 (inactive), the fold change [11, 22] was 0.752 and the cell count [11, 23] was 8720. The cell count [11, 24] was 9020 and the remaining NAD [13] was 10 nM (inactive).

For `CCN(CC)CC(=O)Nc1c(C)cccc1C`, the inhibition [15] was -1.98% (inactive), the inhibition [16] was -0.87% (inactive) and the fluorescence ratio [17] was 0.96 (inactive). The nuclear beta-catenin stimulation ([1]; at 10 µM) was -0.4% (inactive), the nuclear beta-catenin stimulation ([1]; stimulation, at 2 µM) was 0.8% and the insulin secretion stimulation [2] was -1.4% (inactive). The viability decrease [3] was -9.9% (inactive), the tube area decrease [4] was 9.2% (inactive) and the GLP1 secretion stimulation [5] was 0.9% (inactive). The inhibition of viability [6] was -5.2% (inactive), the viability decrease (inhibition) [7] was -0.2% (inactive) and the viability decrease (inhibition) [8] was 0.45% (inactive). For the same molecule, the inhibition [9] was -1.54% (inactive), the red/green cell ratio (normalised) [10] was 1.11 (inactive) and the normalised cell number [10, 19] was 1.01. The normalised cell number [10, 20] was 1.12, the z-score [12, 25] was -0.329 (inactive) and 0.222 (inactive) and 0.215 (inactive) and the z-score [12, 26] was -0.148 and 0.143 and 0.303. For the same molecule, the remaining NAD [13] was 10 nM (inactive), the luciferase signal [14] was 48 AU (inactive) and the log fold change Tl+ flux (F380Y) was 0.00448 (inactive). For the same molecule, the log fold change Tl+ flux (F380Y/beta2Delta) was -0.0588 (inactive) and the log fold change Tl+ flux [18] was 0.0193 (inactive).

Reference: PubChem BioAssay
